Bioassay records deposited in PubChem by Broad Institute.
T cruzi growth-1: T. cruzi intracellular proliferation inhibitors, primary screen, cell-based, beta-gal Tulahuen parasites, NIH3T3 host, luminescence. T. cruzi beta-gal in NIH3T3, GalScreen luminescence, 90 h. inhibition, % at 8.34 µM. hit rate 5.9% among 77,000. AID 624255, 2012;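 active = mean inhibition above about 93%, with at least 55% of replicates each passing it, limit read from the data, passing the limit was not always enough; inconclusive = only one of those two conditions holds; inactive = neither condition holds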
Pf Dd2 inh: P. falciparum Dd2 growth inhibitors, primary screen, SYBR Green fluorescence, single dose replicates; 72 h; active compounds read low; activity change, % at 10 µM; hit rate 2.3% among 94,000; AID 1159554, 2015; in the data active = activity change below about -80%; inconclusive = no clear call, values can overlap the other calls
C diff HTS: C. difficile growth inhibitors, primary screen, HTS. Clostridium difficile clinical isolate growth, OD600, 24 h; active compounds read low. growth activity, negative = inhibition, % at 16 µg/mL (by protocol). hit rate 0.25% among 86,000. AID 1259249, 2017;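 active = mean growth activity at or below -80% and every replicate also at or below -80%; inconclusive = mean at or below -80% but some replicate above -80%; inactive = mean growth activity above -80%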;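 note: 0% = DMSO wells and -100% = levofloxacin 16 µg/mL wells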
T cruzi growth-2: T. cruzi intracellular proliferation inhibitors, confirmation, cell-based, NIH3T3 host, beta-gal parasite, luminescence, cherry-pick | shares compounds with T cruzi growth-1 | T. cruzi beta-gal in NIH3T3, GalScreen luminescence, 90 h | inhibition, % at 8.35 µM | hit rate 72% among 5,600 | AID 651739, 2012;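 active = mean replicate inhibition above about 95% and at least 55% of replicates individually reaching it, limit read from the data; inconclusive = only one of the two criteria is met; inactive = neither criterion is met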
T cruzi growth-3: inhibitors of intracellular T. cruzi replication, confirmation, NIH3T3 host cells, beta-gal parasites, cherry-pick, set 2 | AID 651740, 2012 | T. cruzi beta-gal in NIH3T3, GalScreen luminescence, 90 h | inhibition, % at 2.09 µM | hit rate 21% among 5,600 | shares compounds with T cruzi growth-1;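 active = mean inhibition above about 95%, with at least 55% of replicates also reaching it, limit read from the data; inconclusive = meets just one of the two conditions; inactive = meets neither condition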;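 note: plate controls were neutral control median for no effect and positive control median for full effect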
NIH3T3 tox: cytotoxicity in mouse NIH/3T3 fibroblasts, confirmation, cytotoxicity control for T. cruzi proliferation inhibitor project, cell-based, cherry-pick, single point; shares compounds with T cruzi growth-1; NIH/3T3 viability, CellTiter-Glo ATP luminescence, 90 h; cytotoxicity (signal decrease), % at 8.35 µM; hit rate 14% among 5,600; AID 651742, 2012;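 active = mean signal decrease across replicates above about 35% based on untreated-well scatter, with enough replicates individually passing, limit read from the data; inconclusive = no rule stated though some were filed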;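 note: 0% = median of neutral control wells and 100% = median of positive control wells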
3T3 cytotox 2: NIH/3T3 fibroblast cytotoxicity, confirmation, cytotoxicity control, cell-based, cherry-pick, single point, set 2; shares compounds with T cruzi growth-1; NIH/3T3 viability, CellTiter-Glo ATP luminescence, 90 h; inhibition, % at 24.9 µM; hit rate 56% among 5,600; AID 651744, 2012;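 active = mean loss of cell viability signal at or above a set limit, and enough replicates individually reaching it; inconclusive = meets only the mean limit or only the replicate share; inactive = meets neither condition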;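 note: 0% = median of neutral control wells and 100% = median of positive control wells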
Numbers without * were called inactive; ? = inconclusive; . = no result given. Only some compounds are listed: those with a hit (about 6.8% of all), similar ones and a draw of the others.

SMILES	T cruzi growth-1	Pf Dd2 inh	C diff HTS	T cruzi growth-2	T cruzi growth-3	NIH3T3 tox	3T3 cytotox 2
O=C(c1ccccc1F)N1CC[C@@H]2[C@H](CO)Nc3ccc(C#Cc4ccccc4F)cc3[C@@H]21	82	-26	17	.	.	.	.
COc1ccccc1C#Cc1ccc([C@@H]2[C@@H](C#N)N(C(=O)C3CC3)[C@H]2CO)cc1	99*	-33	-14	108*	86	-9	34*
O=S(=O)(c1ccccc1)N1CCCCN2[C@@H](CO)[C@@H](c3ccc(C#Cc4cccnc4)cc3)[C@@H]2C1	113*	-44	2	112*	107*	-15	91*
Cc1ccc(-c2ccc([C@@H]3[C@H](CO)N4CCCCN(C(=O)c5ccncc5)C[C@@H]34)cc2)cc1	44	3	11	.	.	.	.
CC(=O)N1CC2(C1)[C@@H](c1ccccc1)[C@@H](CO)N2C(=O)Cc1ccccc1	.	-11	20	.	.	.	.
O=C(C[C@@H]1C=C[C@H](NC(=O)Nc2ccc(F)cc2)[C@H](CO)O1)NCc1ccccn1	17	31	-1	.	.	.	.
COc1ccc(S(=O)(=O)N(C)C[C@H]2OCCCC[C@H](C)Oc3ccc(NC(=O)c4ccccc4)cc3C(=O)N([C@H](C)CO)C[C@@H]2C)cc1	89	-71	22	.	.	.	.
C[C@H](CO)N1C[C@H](C)[C@@H](CN(C)C(=O)Nc2ccc(F)cc2)OCCCC[C@H](C)Oc2ccc(NC(=O)Nc3ccccc3)cc2C1=O	114*	16	1	110*	31	-1	-15
O=S(=O)(Cc1ccccc1)N1CCCCN2[C@H](C1)[C@@H](c1ccc(-c3cncnc3)cc1)[C@@H]2CO	?	-10	-4	96*	17	8	17
C[C@H]1CCCCO[C@H](CN(C)Cc2ccncc2)[C@@H](C)CN([C@@H](C)CO)C(=O)c2cc(NC(=O)CCCN(C)C)ccc2O1	99*	28	.	-1	20	8	4
O=C(C[C@H]1CC[C@H]2NC[C@H](O)COC[C@@H]2O1)NCc1ccc(Oc2ccccc2)cc1	-54	37	2	.	.	.	.
C[C@@H]1CCCCO[C@@H](CN(C)S(=O)(=O)c2ccc(Cl)cc2)[C@@H](C)CN([C@@H](C)CO)C(=O)c2cc(NC(=O)Cc3ccccc3)ccc2O1	62	-78	2	.	.	.	.
OC[C@@H]1[C@@H](c2ccc(-c3ccccc3F)cc2)[C@@H]2CN(Cc3cccnc3)CCCCN12	85	-13	4	.	.	.	.
C[C@@H]1CCCCO[C@H](CN(C)C(=O)Nc2ccc(F)cc2)[C@H](C)CN([C@@H](C)CO)C(=O)c2cc(NC(=O)Nc3ccc(F)cc3)ccc2O1	.	-52	.	.	.	.	.
COCC(=O)N1CC2(C1)CN(Cc1cc(F)ccc1F)[C@@H](CO)c1[nH]c3cc(OC)ccc3c12	.	-71	7	.	.	.	.
O=C(C[C@@H]1CC[C@H]2[C@@H](COC[C@H](O)CN2Cc2cccc(C(F)(F)F)c2)O1)NCCc1ccncc1	8	-36	-3	.	.	.	.
C[C@@H]1CCCCO[C@@H](CN(C)C(=O)c2ccccc2)[C@@H](C)CN([C@@H](C)CO)C(=O)c2cc(NC(=O)Nc3ccc(C(F)(F)F)cc3)ccc2O1	93	-58	7	.	.	.	.
CCC(=O)NC[C@@H]1[C@@H](c2ccc(C3=CCCC3)cc2)[C@H](CO)N1C(C)=O	94	-36	8	.	.	.	.
COc1ccc(NC(=O)Nc2cccc3c2O[C@@H](CN(C)Cc2ccc(C(=O)O)cc2)[C@@H](C)CN([C@H](C)CO)C3=O)cc1	102*	1	2	-19	-18	6	-10
CC(C)CC#Cc1cnc2c(c1)C(=O)N([C@H](C)CO)C[C@H](C)[C@H](CN(C)Cc1ccccc1F)O2	56	-19	14	.	.	.	.
C[C@@H]1CCCCO[C@@H](CN(C)C(=O)Nc2ccc3c(c2)OCO3)[C@H](C)CN([C@H](C)CO)C(=O)c2cc(NC(=O)Nc3ccccc3)ccc2O1	95	-46	-4	.	.	.	.
